Measured values from PubChem BioAssay (NCATS).
Values joined by “and” are separate entries in the source; they are usually repeats but may differ in a detail not shown here. Equal entries are not always repeated. Records with an inconclusive call do not appear. Active and inactive are the calls of the source. Unless noted, the call rests on the fitted dose curve; in most records, active means well fitted curve in the direction sought with a large enough effect; inconclusive means small, poorly fitted or top-dose-only effect, or another doubt; inactive means no such curve, though single readings can be large; an effect the other way counts as inactive or inconclusive.

Experiments:
[1] = Stat Signaling Pathway (AID 446; active means well fitted curve in either direction with a large enough effect, not every such curve was filed as active;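 further: ME-180 cervical cancer cells given 40 pM IL-6 alongside compound; SIE-controlled beta-lactamase reporter measured as 460/530 nm FRET emission ratio; on the % scale 0 is the no-effect control and ±100 the full control effect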); details: ME-180 (cervical carcinoma) SIE beta-lactamase reporter, IL-6 stimulated, 5 h
How it was run: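 IL-6/STAT signaling read in ME-180 cells via an SIE beta-lactamase reporter. Stimulus was 40 pM IL-6 (its AC50) for 5 hrs, so both activation and inhibition register.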

[2] = biological target: Glucocorticoid receptor (Homo sapiens) (UniProt P04150); test: GR-GFP Redistribution (AID 450;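 active means compounds whose dose series gives a full or clear partial fitted curve of increased nuclear translocation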; further: potency means the concentration at half of the fitted maximal effect); details: U2OS GR-GFP nuclear translocation, laser cytometry, 2 h
Sequence of Glucocorticoid receptor (Homo sapiens) (P04150 whole entry, looked up, the tested form may be a part): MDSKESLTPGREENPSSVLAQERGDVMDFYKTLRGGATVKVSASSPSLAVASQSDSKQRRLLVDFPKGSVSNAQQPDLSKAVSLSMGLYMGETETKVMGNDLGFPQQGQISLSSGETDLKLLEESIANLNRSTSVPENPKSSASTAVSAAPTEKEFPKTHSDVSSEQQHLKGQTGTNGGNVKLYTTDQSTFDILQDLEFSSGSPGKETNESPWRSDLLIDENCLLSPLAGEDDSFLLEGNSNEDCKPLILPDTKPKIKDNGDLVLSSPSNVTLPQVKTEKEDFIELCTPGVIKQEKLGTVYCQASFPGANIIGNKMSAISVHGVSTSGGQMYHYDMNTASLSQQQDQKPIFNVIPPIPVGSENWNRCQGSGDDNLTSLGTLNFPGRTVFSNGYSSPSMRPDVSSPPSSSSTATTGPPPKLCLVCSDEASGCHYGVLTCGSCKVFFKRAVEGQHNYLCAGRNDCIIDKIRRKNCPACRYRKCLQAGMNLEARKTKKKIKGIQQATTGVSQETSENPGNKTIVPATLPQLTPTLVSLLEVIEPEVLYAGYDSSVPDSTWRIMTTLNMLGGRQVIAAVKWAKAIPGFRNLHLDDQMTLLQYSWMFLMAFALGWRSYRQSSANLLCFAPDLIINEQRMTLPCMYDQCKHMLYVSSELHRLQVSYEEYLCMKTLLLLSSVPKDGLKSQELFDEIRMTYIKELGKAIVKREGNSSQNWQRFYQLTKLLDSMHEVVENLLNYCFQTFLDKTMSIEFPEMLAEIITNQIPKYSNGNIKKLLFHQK

[3] = biological target: Glucocorticoid receptor (Homo sapiens) (UniProt P04150); test: GR-EFC Redistribution (AID 451; calls by dose curve; further: potency means the concentration at half of the fitted maximal effect); details: CHO-K1 GR-EFC translocation, beta-gal luminescence, 2 h
How it was run: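 Translocation of GR-ED fusion to nuclear EA restores b-gal, read by luminescence after 1 h room-temperature detection. Engineered CHO-K1 biosensor cells, 1,000/well, exposed 2 h at 37 C to titrations up to 46 uM final.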

[4] = biological target: Mitogen-activated protein kinase 10 (Mus musculus) (UniProt Q61831); test: JNK3 AlphaScreen Assay (AID 530; active means well fitted curve in either direction with a large enough effect, not every such curve was filed as active;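 further: kinase came from lysate of stimulated human HepG2 cells; signal reports phosphorylation of biotinylated GST-cJun 1-79 at Ser73 with 10 µM ATP; on the % scale 0 is the no-effect control and ±100 the full control effect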); details: JNK3 lysate, c-Jun phosphorylation; series mostly up to 57.1 µM
How it was run: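 Room-temperature AlphaScreen kinase assay; pre-activated HepG2 lysate as JNK3 source, biotin-GST-cJun(1-79) substrate, 10 uM ATP, compound 15 min preincubation.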

[5] = Cell Viability - N2a (AID 540); details: N2a mouse neuroblastoma cell viability; activity change, negative = cytotoxicity: at 92.2 µM (top of the series);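 further: plate controls were DMSO alone for no effect and tamoxifen control for full effect; nearly all actives have a fitted effect of over 45% in size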
How it was run: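 First, 1500 N2a cells per well incubate 5 hr at 37 °C; next, compounds are added and incubated 40 hr at 37 °C; finally CellTiter-Glo is added and luminescence read after 20 min, with AC50 derived by Hill modeling.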

[6] = Cell Viability - HUV-EC-C (AID 542); details: HUV-EC-C endothelial cell viability, qHTS; series mostly up to 92.2 µM; further: on the % scale 0 is the no-effect control and ±100 the full control effect; nearly all actives have a fitted effect of over 35% in size
How it was run: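 Decrease in cellular ATP, quantified by luciferase luminescence, reflects toxicity in normal human vascular endothelial HUV-EC-C cells given compound for 40 hr in complete culture medium. Values are AC50s from concentration-response curves.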

[7] = Cell Viability - SH-SY5Y (AID 544); details: SH-SY5Y neuroblastoma cell viability; viability change, negative = cytotoxic: at 92.2 µM (top of the series); further: nearly all actives have a fitted effect of over 55% in size
How it was run: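 Cytotoxicity is scored as a concentration-dependent fall in intracellular ATP in human SH-SY5Y cells treated 40 hr in complete culture medium. Potency is expressed as AC50 from a Hill equation fit.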

[8] = Cell Viability - Renal Proximal Tubule (AID 545); details: renal proximal tubule cells viability, primary cells of rat origin; activity change, negative = cytotoxicity: at 91.7 µM (top of the series); further: nearly all actives have a fitted effect of over 40% in size
How it was run: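 Rat renal proximal tubule primary cells, 1000/well, exposed to compounds for 40 hr at 37 °C in complete medium; cellular ATP read by CellTiter-Glo luminescence. AC50 from concentration-response fitted with standard Hill equation.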

[9] = Cell Viability - Mesenchymal (AID 546); details: mesenchymal cells viability, qHTS; activity change, negative = cytotoxicity: at 91.7 µM (top of the series);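 further: cells exposed to compound for 40 hours before reading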
How it was run: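 AC50 values reflect the drop in intracellular ATP in a human kidney mesenchymal line derived from normal glomeruli. Treatment lasts 40 hr at 37 °C in complete medium, and the signal comes from CellTiter-Glo luminescence.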

[10] = biological target: 3',5'-cyclic-AMP phosphodiesterase 4B (Homo sapiens) (UniProt Q07343); test: qHTS Assay for Inhibitors of PDE-IV (AID 607; active means well fitted activation curve with a large enough effect in the main read-out, with a control signal flat, not every such curve was filed as active; further: % of control where 0% means no effect); details: HEK293 ACTOne CNG channel cells, membrane potential fluorescence; series mostly up to 22.9 µM
Sequence of 3',5'-cyclic-AMP phosphodiesterase 4B (Homo sapiens) (Q07343 whole entry, looked up): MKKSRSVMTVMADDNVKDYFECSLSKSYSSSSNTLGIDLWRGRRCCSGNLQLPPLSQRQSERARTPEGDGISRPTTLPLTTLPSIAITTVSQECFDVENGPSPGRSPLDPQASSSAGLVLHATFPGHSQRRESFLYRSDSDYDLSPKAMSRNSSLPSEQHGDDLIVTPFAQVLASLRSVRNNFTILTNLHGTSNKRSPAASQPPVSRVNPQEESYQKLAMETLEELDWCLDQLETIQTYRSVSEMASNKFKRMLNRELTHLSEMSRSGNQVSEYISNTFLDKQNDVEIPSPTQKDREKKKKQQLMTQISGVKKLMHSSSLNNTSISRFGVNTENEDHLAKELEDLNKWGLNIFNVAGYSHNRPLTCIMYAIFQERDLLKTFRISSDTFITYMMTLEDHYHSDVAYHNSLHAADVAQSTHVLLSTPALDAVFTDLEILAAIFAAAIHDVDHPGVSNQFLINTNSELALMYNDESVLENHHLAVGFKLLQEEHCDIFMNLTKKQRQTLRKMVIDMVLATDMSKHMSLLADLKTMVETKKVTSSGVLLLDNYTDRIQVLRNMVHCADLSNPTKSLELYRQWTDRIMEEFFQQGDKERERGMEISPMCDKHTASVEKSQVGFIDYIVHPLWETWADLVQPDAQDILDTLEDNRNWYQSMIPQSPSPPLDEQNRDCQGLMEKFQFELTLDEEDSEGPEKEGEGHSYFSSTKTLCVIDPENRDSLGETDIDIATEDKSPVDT
How it was run: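 Live HEK293 cells with a modified cyclic nucleotide-gated (CNG) channel report intracellular cAMP via membrane-potential dye fluorescence (ex 535/em 590 nm). Endogenous PDE-IV was targeted. Compounds were tested at up to 22.9 uM final; RO 20-1724 100 uM served as control.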

[11] = Cellular Toxicity (caspase-3) HepG2 (AID 654); details: HepG2 caspase-3 activation, luminescence; series mostly up to 92.2 µM;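 further: cells exposed to compound for 16 hours before reading; 0% = DMSO alone and 100% = caspase signal from 100 µM tamoxifen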
How it was run: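 qHTS, HepG2, 1500 cells/well, complete medium; cpd 16 h 37 °C; Caspase-Glo 3/7, 20 min RT; lum. Norm: DMSO vs 100 uM tamoxifen; AC50 Hill fit.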

[12] = Cellular Toxicity (caspase-3) Jurkat (AID 655); details: Jurkat caspase-3 activation, luminescence, DMSO = 0%, tamoxifen = 100%; at 92.2 µM (top of the series);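 further: cells exposed to compound for 16 h at 37 °C before reading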
How it was run: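 Jurkat cells (5000/well) in complete medium exposed 16 h at 37 C; caspase-3/7 activity read by Caspase-Glo luminescence after 20 min at room temperature. Normalized to DMSO and 100 uM tamoxifen; AC50 from Hill fits.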

[13] = Cellular Toxicity (caspase-3) HUV-EC-C (AID 656); details: HUV-EC-C cells, caspase-3 activation (apoptosis); series mostly up to 92.2 µM
How it was run: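 HUV-EC-C cells (1000/well) in complete medium, compound-treated 16 h at 37 °C; caspase-3/7 activity read by Caspase-Glo 3/7 luminescence. Normalized to DMSO (basal) and 100 uM tamoxifen (100%); AC50 from Hill-equation concentration-response fits.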

[14] = Cellular Toxicity (caspase-3) SHSY5Y (AID 657); details: SH-SY5Y caspase-3 activation, DMSO zero, 10 µM staurosporine = 100%; series mostly up to 91.7 µM
How it was run: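 SH-SY5Y human neuroblastoma cells, 1500/well, exposed to compound for 16 hours at 37 °C in complete medium. Caspase-3/7 activity read by Caspase-Glo luminescence after 1 hr at room temperature, normalized to DMSO and 10 uM staurosporine; AC50 from Hill fit.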

[15] = Cellular Toxicity (caspase-3) BJ (AID 658); details: BJ fibroblasts, luminescence, normalized: DMSO 0%, staurosporine 100%; series mostly up to 91.7 µM;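 further: 0% = DMSO basal and 100% = 10 µM staurosporine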
How it was run: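 Readout: Caspase-Glo 3/7 luminescence increase in BJ cells after 16 hr treatment at 37 °C. Staurosporine and tamoxifen served as positive controls; AC50 values came from Hill modelling of data normalized to DMSO and 10 uM staurosporine.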

[16] = Cellular Toxicity (caspase-3) MRC-5 (AID 659); details: MRC-5 cells, luminescence; Potency: caspase-3 activation; series mostly up to 91.7 µM;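 further: 0% = DMSO basal and 100% = 10 µM staurosporine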
How it was run: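 Concentration-dependent caspase 3/7 activation is measured in human normal lung fibroblasts (MRC-5) following 16-hour treatment. AC50 values come from standard Hill-equation modeling of luminescence normalized to DMSO and 10 uM staurosporine.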

[17] = Cellular Toxicity (caspase-3) SK-N-SH (AID 661); details: SK-N-SH caspase-3 activation, qHTS; series mostly up to 91.7 µM;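 further: 0% = DMSO basal and 100% = 10 µM staurosporine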
How it was run: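 Caspase 3/7 activation is measured as a luminescence increase from aminoluciferin released by substrate cleavage in SK-N-SH cells after 16 hr compound treatment; values are AC50 from concentration-response curves.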

[18] = Cellular Toxicity (caspase-3) H-4-II-E (AID 663); details: H-4-II-E rat hepatoma, scaled: DMSO 0%, 100 µM tamoxifen 100%; at 92.2 µM (top of the series);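 further: cells exposed to compound for 16 hr before readout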
How it was run: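 Apoptosis induction is scored as increased luminescence from caspase 3/7 substrate cleavage in rat hepatoma H-4-II-E cells exposed to compound for 16 hr. Activity is scaled between DMSO and 100 uM tamoxifen.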

[19] = Cell Viability - NIH 3T3 (AID 541); details: NIH 3T3 cell viability, qHTS; at 92.2 µM (top of the series);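 further: plate controls were DMSO alone for no effect and tamoxifen positive control for full effect; nearly all actives have a fitted effect of over 25% in size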
How it was run: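 AC50 values reflect concentration-dependent loss of intracellular ATP in NIH 3T3 cells after 40 hr treatment in complete culture medium, quantified by luciferase-based luminescence.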

[20] = Cell Viability - H-4-II-E (AID 543); details: H-4-II-E rat hepatoma viability; series mostly up to 92.2 µM; further: on the % scale 0 is the no-effect control and ±100 the full control effect; nearly all actives have a fitted effect of over 35% in size
How it was run: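 Here, cytotoxicity is measured in the rat hepatoma line H-4-II-E as loss of intracellular ATP after 40 hr compound treatment, detected by luciferase luminescence.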

O=c1c(-c2ccc(O)cc2)coc2cc(O)ccc12
inactive: activity, negative = inhibition ([1]; at 38 µM (top of the series)) -22% | Potency [2] > 46 µM | Potency [3] > 46 µM | outcome [4] | Potency [5] | Potency [6] | Potency [7] | Potency [8] | Potency [9] | outcome [10] | Potency [11] | caspase-3 activation [12] -7.71% | Potency [13] | outcome [14] | outcome [15] | Potency [16] | Potency [17] | caspase-3 activation [18] -2.27%

O=C(O)CCc1nc(-c2ccccc2)c(-c2ccccc2)o1
inactive: activity, negative = inhibition ([1]; at 7.69 µM (top of the series)) 5.68% | activity, negative = inhibition ([1]; at 17.2 µM (top of the series)) -0.803% | activity, negative = inhibition ([1]; at 38 µM (top of the series)) -12.8% | Potency [2] > 46 µM and > 20.6 µM | Potency [3] > 46 µM and > 20.6 µM and > 9.22 µM | outcome [4] | outcome [10]

CC(C(=O)O)c1ccc(-c2ccccc2)c(F)c1 (configuration not stated)
inactive: activity, negative = inhibition ([1]; at 17.2 µM (top of the series)) -6.1% | Potency [2] > 20.6 µM

COc1ccc(-c2coc3cc(O)cc(O)c3c2=O)cc1
inactive: activity, negative = inhibition ([1]; at 17.2 µM (top of the series)) 5.25% | Potency [2] > 46 µM and > 20.6 µM | Potency [3] > 46 µM | outcome [4]

O=C(O)c1cc(-c2ccccc2)nc2ccccc12
inactive: activity, negative = inhibition ([1]; at 17.2 µM (top of the series)) -0.648% | Potency [2] > 20.6 µM

CCCCC1C(=O)N(c2ccccc2)N(c2ccccc2)C1=O
inactive: activity, negative = inhibition ([1]; at 17.2 µM (top of the series)) -15.3% | activity, negative = inhibition ([1]; at 38 µM (top of the series)) -22.4% | Potency [2] > 46 µM and > 20.6 µM | Potency [3] > 46 µM | outcome [4] | Potency [5] | activity change, negative = cytotoxicity [19] -19.1% | Potency [6] | Potency [20] | Potency [7] | Potency [8] | Potency [9] | outcome [10] | Potency [11] | caspase-3 activation [12] 0.354% | Potency [13] | outcome [14] | outcome [15] | Potency [16] | Potency [17] | caspase-3 activation [18] 0.827%

CC(C)NCC(O)COc1cccc2[nH]ccc12 (configuration not stated)
inactive: activity, negative = inhibition ([1]; at 17.2 µM (top of the series)) 24.1% | Potency [2] > 20.6 µM

CC(=O)CCCCn1c(=O)c2c(ncn2C)n(C)c1=O
inactive: activity, negative = inhibition ([1]; at 17.2 µM (top of the series)) -10.5% | activity, negative = inhibition ([1]; at 38 µM (top of the series)) 9.49% | Potency [2] > 46 µM and > 20.6 µM | Potency [3] > 46 µM and > 20.6 µM | outcome [4] | outcome [10]
